Test systems include NCI-H23 lung; NCI-H226 lung; NCI-H322M lung; HOP-62 NSCLC; NCI-H460 lung; HOP-92 NSCLC; A549/ATCC NSCLC; 786-0 renal; COLO 205 colon; DU-145 prostate; K-562 leukemia; MALME-3M melanoma; MDA-MB-231 breast; RXF 393 renal; SF-268 CNS; SF-295 CNS; SF-539 CNS; UACC-257 melanoma; M14 melanoma; NCI-H522 lung.
What all share (test): NCI-60 one-dose screen, 48 h (100 = growth as untreated, 0 = no growth, -100 = all killed)
Holding throughout (details): 10 µM unless noted

For 7 compounds, growth results are on record in PubChem BioAssay (NCI).

Molecules are shown by their SMILES. Where “and” joins values, the source holds several entries; their conditions need not be identical. Identical values can stand only once. This is part of a sample that, as a whole, favours compounds with a hit. Of some 83,000 tested, about 20% had one in any assay.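 Negative percent growth values reflect cell death: -40 means 40% of the cells present at the start died, and -100 means all died.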 Calls of active or inactive are those of the source. Rule for the calls: active = growth percent below 10; inactive = the rest.

Take `CCN(CC)CCn1c(=O)n(C)c2ccccc21`: the growth in the experiment with NCI-H23 lung is 97.4% (inactive); in the experiment on NCI-H226 lung it was 102% (inactive); in the experiment on NCI-H322M lung, 106% (inactive); with HOP-62 NSCLC it was 107% (inactive); with NCI-H460 lung, 106% (inactive); in the experiment on HOP-92 NSCLC, 93.7% (inactive). The growth in the experiment on A549/ATCC NSCLC was 105% (inactive); in the experiment on 786-0 renal it was 111% (inactive); in the experiment on COLO 205 colon, 109% (inactive); in the experiment on DU-145 prostate, 109% (inactive); in the experiment with K-562 leukemia, 103% (inactive); in the experiment on MALME-3M melanoma it was 103% (inactive). Besides, the growth was 119% (inactive) in the experiment on MDA-MB-231 breast; 106% (inactive) with RXF 393 renal; 101% (inactive) in the experiment with SF-268 CNS; 111% (inactive) with SF-295 CNS; 98.1% (inactive) in the experiment with SF-539 CNS; 97.5% (inactive) in the experiment on UACC-257 melanoma. Also, in the experiment with M14 melanoma, the growth was 108% (inactive).

Consider `Cc1cc(Br)c([N+](=O)[O-])cc1[N+](=O)[O-]`, for which the growth in the experiment with NCI-H23 lung was 98.6% (inactive); in the experiment with NCI-H226 lung, 95.5% (inactive); in the experiment on NCI-H322M lung it was 132% (inactive); in the experiment on HOP-62 NSCLC, 100% (inactive); in the experiment on NCI-H460 lung it was 97.5% (inactive); with HOP-92 NSCLC, 134% (inactive). Further, the growth with A549/ATCC NSCLC is 101% (inactive); in the experiment with 786-0 renal, 103% (inactive); in the experiment on COLO 205 colon, 72.9% (inactive); in the experiment with DU-145 prostate, 89.4% (inactive); with K-562 leukemia, 75% (inactive); with MALME-3M melanoma, 128% (inactive). For the same compound, the growth with MDA-MB-231 breast was 97.8% (inactive); in the experiment on RXF 393 renal it was 103% (inactive); in the experiment on SF-268 CNS it was 97.2% (inactive); with SF-295 CNS it was 114% (inactive); in the experiment with SF-539 CNS, 97.9% (inactive); in the experiment on UACC-257 melanoma it was 98.7% (inactive). Besides, the growth in the experiment with M14 melanoma was 96.2% (inactive).

Regarding `CNC(=O)CCl`, the growth in the experiment with NCI-H23 lung is 101% (inactive); in the experiment with NCI-H226 lung, 90.9% (inactive); in the experiment on NCI-H322M lung, 102% (inactive); in the experiment on HOP-62 NSCLC, 98.5% (inactive); in the experiment with NCI-H460 lung it was 107% (inactive); with HOP-92 NSCLC, 93.7% (inactive). The growth is 106% (inactive) in the experiment with NCI-H522 lung; 96.3% (inactive) with A549/ATCC NSCLC; 108% (inactive) in the experiment with COLO 205 colon; 114% (inactive) with DU-145 prostate; 121% (inactive) with K-562 leukemia; 92.5% (inactive) with MALME-3M melanoma. Moreover, the growth is 110% (inactive) in the experiment with RXF 393 renal; 104% (inactive) in the experiment on SF-268 CNS; 105% (inactive) in the experiment on SF-295 CNS; 102% (inactive) in the experiment with SF-539 CNS; 92.5% (inactive) with UACC-257 melanoma; 105% (inactive) in the experiment on M14 melanoma.

Consider `CN(C)c1ccc(N)cc1`, for which the growth in the experiment on NCI-H23 lung is 96.6% (inactive) and 10.7% (inactive); in the experiment with NCI-H226 lung, 101% (inactive) and 82.3% (inactive); in the experiment on NCI-H322M lung it was 95.3% (inactive) and 111% (inactive); in the experiment with HOP-62 NSCLC it was 93.7% (inactive) and 47.1% (inactive); in the experiment on NCI-H460 lung, 103% (inactive) and 54.2% (inactive); with HOP-92 NSCLC, 98.1% (inactive) and 41.6% (inactive). The growth with A549/ATCC NSCLC was 97.2% (inactive) and 33.1% (inactive); in the experiment with 786-0 renal it was 109% (inactive); in the experiment with COLO 205 colon it was 103% (inactive) and 43.1% (inactive); in the experiment with DU-145 prostate it was 113% (inactive) and 58.4% (inactive); with K-562 leukemia, 83.7% (inactive) and 44.9% (inactive); in the experiment with MALME-3M melanoma it was 115% (inactive) and 95.7% (inactive). For the same compound, the growth in the experiment with MDA-MB-231 breast is 88% (inactive) and 58.6% (inactive); with RXF 393 renal it was 109% (inactive) and 84.7% (inactive); in the experiment with SF-268 CNS, 97.9% (inactive) and 65.8% (inactive); in the experiment on SF-295 CNS, 110% (inactive) and 59.9% (inactive); in the experiment on SF-539 CNS, 104% (inactive) and 67% (inactive); in the experiment on UACC-257 melanoma, 92.5% (inactive) and 4.45% (active). For the same compound, in the experiment with M14 melanoma, the growth was 101% (inactive).

For the compound `O=C1NC(=O)C(=C/C=C/c2ccccc2)C(=O)N1`, the growth in the experiment with NCI-H23 lung was -49% (active); with NCI-H226 lung it was 62.7% (inactive); in the experiment with NCI-H322M lung, 97% (inactive); in the experiment with HOP-62 NSCLC it was 48.2% (inactive); in the experiment on NCI-H460 lung, 33.1% (inactive); in the experiment on HOP-92 NSCLC it was 92.8% (inactive). For the same compound, the growth with NCI-H522 lung is 6.24% (active); in the experiment on A549/ATCC NSCLC it was 80.2% (inactive); in the experiment with 786-0 renal, -25.4% (active); in the experiment on COLO 205 colon, -47.1% (active); in the experiment on K-562 leukemia, 8.24% (active); with MALME-3M melanoma, -4.86% (active). Besides, the growth in the experiment with MDA-MB-231 breast was 3.87% (active); in the experiment on RXF 393 renal it was -91.5% (active); in the experiment with SF-268 CNS it was 30% (inactive); in the experiment on SF-295 CNS, 97.8% (inactive); in the experiment on SF-539 CNS, 27.4% (inactive); in the experiment on UACC-257 melanoma it was 38.7% (inactive). Besides, the growth in the experiment on M14 melanoma was -20.5% (active).

As to `CN1[C@@H](CC(=O)c2ccccc2)CCC[C@H]1CC(=O)c1ccccc1`, the growth with NCI-H23 lung was 97.2% (inactive); in the experiment with NCI-H226 lung, 96.7% (inactive); in the experiment with NCI-H322M lung, 110% (inactive); in the experiment with HOP-62 NSCLC it was 110% (inactive); in the experiment with NCI-H460 lung it was 115% (inactive); in the experiment on HOP-92 NSCLC, 111% (inactive). The growth with NCI-H522 lung was 86.9% (inactive); in the experiment on A549/ATCC NSCLC, 93.8% (inactive); in the experiment with 786-0 renal, 108% (inactive); in the experiment on COLO 205 colon, 114% (inactive); with DU-145 prostate, 108% (inactive); in the experiment with K-562 leukemia it was 102% (inactive). The growth in the experiment on MDA-MB-231 breast is 111% (inactive); in the experiment on RXF 393 renal it was 119% (inactive); in the experiment on SF-268 CNS, 102% (inactive); in the experiment with SF-295 CNS it was 97.2% (inactive); in the experiment with SF-539 CNS it was 111% (inactive); in the experiment with UACC-257 melanoma it was 98.1% (inactive). Besides, in the experiment with M14 melanoma, the growth is 104% (inactive).

Consider `NC1CN2CCC1CC2` (configuration not stated), for which the growth with NCI-H23 lung is 98.7% (inactive); with NCI-H226 lung it was 101% (inactive); in the experiment with NCI-H322M lung, 96.5% (inactive); with HOP-62 NSCLC, 101% (inactive); in the experiment with NCI-H460 lung, 109% (inactive); in the experiment on HOP-92 NSCLC it was 77.7% (inactive). Further, the growth is 97.9% (inactive) in the experiment with NCI-H522 lung; 105% (inactive) in the experiment with A549/ATCC NSCLC; 89.4% (inactive) with 786-0 renal; 104% (inactive) with COLO 205 colon; 87.6% (inactive) with K-562 leukemia; 105% (inactive) with MALME-3M melanoma. Further, the growth was 98.3% (inactive) in the experiment on MDA-MB-231 breast; 103% (inactive) in the experiment with RXF 393 renal; 97.2% (inactive) in the experiment with SF-268 CNS; 95.9% (inactive) in the experiment with SF-295 CNS; 95.6% (inactive) in the experiment on SF-539 CNS; 101% (inactive) in the experiment on UACC-257 melanoma. Also, the growth in the experiment on M14 melanoma was 97.8% (inactive).
